This passage reports Potency results from PubChem BioAssay (NCATS).

Experiment [1] in a line: Quantitative High-Throughput drug screen in 47 multiple myeloma cell lines against the NCATS MIPE library collection: KMS26_JCRB cell viability assay (AID 1918975). Note: nearly all actives have a fitted effect of over 45% in size. In short, it runs like this: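 Luminescent ATP measurement with CellTiter-Glo gives viability, scaled between DMSO-only wells (100%) and media-only wells (0%). Cells, 500 per well, faced library compounds for 48 hours at 37C.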

A short description of experiment [2]: Quantitative High-Throughput drug screen in 47 multiple myeloma cell lines against the NCATS MIPE library collection: MOLP8_DSMZ cell viability assay (AID 1918977). Note: nearly all actives have a fitted effect of over 45% in size. Put shortly:
(§1)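 Plated at 500 cells per well, myeloma lines received MIPE 4.0 compounds by pin tool. Following 48 h culture at 37 °C, CellTiter-Glo luminescence gave viability relative to DMSO and media-only controls.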

The nature of experiment [3]: Quantitative High-Throughput drug screen in 47 multiple myeloma cell lines against the NCATS MIPE library collection: NCIH929_DSMZ cell viability assay (AID 1918978). Note: nearly all actives have a fitted effect of over 35% in size. In short, it runs like this: as §1
The nature of experiment [4]: Quantitative High-Throughput drug screen in 47 multiple myeloma cell lines against the NCATS MIPE library collection: MM1S_ATCC cell viability assay (AID 1918980). Note: nearly all actives have a fitted effect of over 45% in size. Put shortly:
as §1

A short description of experiment [5]: Quantitative High-Throughput drug screen in 47 multiple myeloma cell lines against the NCATS MIPE library collection: MM1R_ATCC cell viability assay (AID 1918981). Note: nearly all actives have a fitted effect of over 35% in size. Put shortly:
as §1

Experiment [6] can be described thus: Quantitative High-Throughput drug screen in 47 multiple myeloma cell lines against the NCATS MIPE library collection: KMS28PE_JCRB cell viability assay (AID 1918983). Note: nearly all actives have a fitted effect of over 35% in size. In short, it runs like this:
as §1

Experiment [7] can be described thus: Quantitative High-Throughput drug screen in 47 multiple myeloma cell lines against the NCATS MIPE library collection: L363_DSMZ cell viability assay (AID 1918984). Note: nearly all actives have a fitted effect of over 40% in size. Put shortly: as §1
Experiment [8] is described as follows: Quantitative High-Throughput drug screen in 47 multiple myeloma cell lines against the NCATS MIPE library collection: OCIMY1_PLB cell viability assay (AID 1918979). For viability: series mostly up to about 46 µM. Note: nearly all actives have a fitted effect of over 35% in size. Put shortly: as §1
The nature of experiment [9]: Quantitative High-Throughput drug screen in 47 multiple myeloma cell lines against the NCATS MIPE library collection: LP1_DSMZ cell viability assay (AID 1918982). Note: nearly all actives have a fitted effect of over 35% in size. Put shortly:
as §1

Experiment [10] can be described thus: Quantitative High-Throughput drug screen in 47 multiple myeloma cell lines against the NCATS MIPE library collection: MMM1_PLB cell viability assay (AID 1918976). Note: nearly all actives have a fitted effect of over 35% in size. Put shortly:
as §1

Inconclusive results are not listed. Unmarked numbers belong to inactive results. Calls of active or inactive are those of the source. Calls come from the whole dose curve; as a rule, active = well fitted curve in the direction sought with a large enough effect; inconclusive = small, poorly fitted or top-dose-only effect, or another doubt; inactive = no such curve, though single readings can be large; an effect the other way counts as inactive or inconclusive.
Potency is the fitted concentration of half-maximal effect.

For `O=C(O)Cn1nnc(-c2cc(N3CCC(Oc4cc(F)ccc4Br)CC3)no2)n1`, the Potency entry in experiment [1], in experiment [2], in experiment [3], in experiment [5], in experiment [6] and in [7] was “inactive” throughout. Further, the Potency in experiment [4] is 8.33 µM (active).
Turning to `CN[C@H]1CCc2cc(OC)c(OC)c(OC)c2-c2ccc(OC)c(=O)cc21`, the Potency in experiment [1] is 0.0148 µM (active); in [2], 0.0235 µM (active); in experiment [3], 0.0235 µM (active); in experiment [5] it was 0.0066 µM (active); in [6], 0.0019 µM (active).
With `CC(C)c1cc(-c2n[nH]c(=O)n2-c2ccc3c(ccn3C)c2)c(O)cc1O`, the Potency was 0.0372 µM (active) in experiment [1]; 0.0209 µM (active) in experiment [3]; 0.0469 µM (active) in experiment [8]; 0.059 µM (active) in [4]; 0.0469 µM (active) in experiment [5]; 0.0132 µM (active) in [6]. Moreover, in experiment [7], the Potency is 0.0118 µM (active).
With `Nc1nc(-c2nn(Cc3ccccc3F)c3ncccc23)nc(N)c1N1CCOCC1`, the Potency result in experiment [1], in [2], in experiment [8], in experiment [4] and in experiment [6] was “inactive” each time.
As for `CN1c2cc(O)c(N=NC(N)=O)cc2CC1S(=O)(=O)O` (stereo not given), the Potency entry in experiment [1], in experiment [2], in [3], in experiment [5], in [9] and in [6] was “inactive” each time. Besides, the Potency entry in [7] was “inactive”.
For `O=C(C=Cc1c(C(=O)O)[nH]c2cc(Cl)cc(Cl)c12)Nc1ccccc1`, the Potency result in experiment [1], in experiment [3], in experiment [8], in [4], in [5] and in [9] was “inactive” each time. In addition, the Potency entry in experiment [6] was “inactive”.
Regarding `Cn1c2cc(S(C)=O)sc2c2cnn(Cc3cccc(N)c3)c(=O)c21` (stereo not given), the Potency result in experiment [1], in experiment [3], in experiment [8], in [4], in experiment [5] and in experiment [6] was “inactive” each time.
For the compound `COc1cc(C(=O)NS(=O)(=O)c2ccccc2C)ccc1Cc1cn(C)c2ccc(NC(=O)OC3CCCC3)cc12`, the Potency in [1] was 16.6 µM (active); in experiment [2], 18.7 µM (active); in experiment [3], 18.7 µM (active); in experiment [5], 14.8 µM (active); in [9], 20.9 µM (active); in [6], 23.5 µM (active).
On to `Nc1ccc(S(=O)(=O)Nc2ncccn2)cc1`, for which the Potency entry in experiment [1], in [2], in experiment [8], in experiment [4], in experiment [5] and in [9] was “inactive” throughout. Further, the Potency result in experiment [6] was “inactive”.
For the compound `COc1cc(OC2CCN(C)CC2)ccc1Nc1ncc2c(n1)n(C1CCCC1)c(=O)n2C`, the Potency was 13.2 µM (active) in experiment [1]; 6.62 µM (active) in experiment [3]; 11.8 µM (active) in [4]; 18.7 µM (active) in [5]; 16.6 µM (active) in experiment [6]; 7.43 µM (active) in experiment [7].
Turning to `Cn1cc(-c2[nH]c3cc(NC(=O)[C@H](N)C4CCCCC4)cc4c3c2C=NNC4=O)cn1`, the Potency in experiment [1] is 8.33 µM (active); in experiment [2] it was 0.526 µM (active); in experiment [3], 1.32 µM (active); in experiment [4] it was 1.18 µM (active); in experiment [5], 1.05 µM (active); in experiment [6], 1.48 µM (active). The Potency in experiment [7] was 0.118 µM (active).
Regarding `CNC(=O)c1ccc(N2C(=S)N(c3cnc(C#N)c(C(F)(F)F)c3)C(=O)C23CCC3)cc1F`, the Potency in experiment [1] was 1.48 µM (active); in experiment [3], 0.332 µM (active); in [4] it was 0.132 µM (active); in experiment [5], 1.05 µM (active); in experiment [6] it was 26.4 µM (active); in [7], 7.43 µM (active).
As for `COCCOc1ccc2c(c1)ncn2-c1ccc2cccc(N3CCC(N)CC3)c2n1`, the Potency in [1] was 13.2 µM (active); in experiment [3], 1.66 µM (active); in [8], 2.64 µM (active); in experiment [4], 3.72 µM (active); in experiment [5], 1.66 µM (active); in experiment [9], 2.09 µM (active). Moreover, the Potency in experiment [6] was 13.2 µM (active); in experiment [7], 0.187 µM (active).
On to `COc1cc(-c2nn(C3CCC(N4CCN(C(C)=O)CC4)CC3)c3ncnc(N)c23)ccc1NC(=O)c1cc2ccccc2n1C` (stereo not given), for which the Potency in experiment [1] is 14.8 µM (active); in experiment [2], 10.5 µM (active); in [4], 5.9 µM (active); in experiment [5], 5.9 µM (active); in [6] it was 14.8 µM (active).
On to `Clc1cccc(-c2nnnn2Cc2cccnc2)c1Cl`, for which the Potency result in experiment [1], in experiment [2], in experiment [8], in [5] and in experiment [6] was “inactive” in each case.
In the case of `Cc1cn(-c2cc(NC(=O)c3ccc(C)c(Nc4nccc(-c5cccnc5)n4)c3)cc(C(F)(F)F)c2)cn1`, the Potency in experiment [10] is 11.8 µM (active); in experiment [2] it was 20.9 µM (active); in [8], 26.4 µM (active); in [5], 18.7 µM (active); in experiment [9], 23.5 µM (active); in experiment [6] it was 20.9 µM (active). For the same compound, the Potency result in [3], in experiment [4] and in experiment [7] was “inactive” each time.
`Cc1ccc2nc(NC(=O)CSc3nc4c(c(=O)n3-c3ccccc3)SCC4)sc2c1`: the Potency in [1] was 23.5 µM (active); in experiment [4], 13.2 µM (active); in experiment [5], 16.6 µM (active); in experiment [9], 8.33 µM (active); in experiment [6], 23.5 µM (active); in experiment [7], 11.8 µM (active).
With `CC(C)(C)OC(=O)Nc1ccc(-c2cc(C(=O)NCCCCCCC(=O)NO)no2)cc1`, the Potency in experiment [1] is 3.72 µM (active); in [3] it was 1.66 µM (active); in experiment [4], 2.35 µM (active); in experiment [6] it was 2.35 µM (active); in [7], 0.469 µM (active).
On to `CNc1nccc(-c2cccnc2Oc2cc(C(=O)Nc3cccc(C(F)(F)F)c3)ccc2C)n1`, for which the Potency in experiment [10] is 18.7 µM (active); in [3] it was 5.26 µM (active); in experiment [4], 18.7 µM (active); in experiment [9], 23.5 µM (active); in experiment [6] it was 20.9 µM (active); in experiment [7], 14.8 µM (active).
